In PubChem BioAssay (EPA / NIEHS):
Where “and” joins values, the source holds several entries; their conditions need not be identical. Equal values may be shown once. Some structures have more than one record in an assay (separate samples or runs), and their calls can disagree. Calls of active or inactive are those of the source. How the source made its calls: active means hit-call score of the fitted dose curve at least 0.9, where 1 is the maximum; inactive means score below 0.9.

read-out: Macrophage colony-stimulating factor (MCSF), CSF1 (gene 1435); experiment: BSK_LPS_MCSF: BioMAP Diversity Plus: LPS Assay for Macrophage colony-stimulating factor (MCSF) Biomarker Activity (AID 2283083); details: primary human HUVEC with PBMC; actives raise or lower the signal
Outline: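 Bidirectional fit versus DMSO of ELISA-measured M-CSF in co-cultured human umbilical vein endothelial cells and PBMC, sampled 24 h after dosing.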

Sequence of Tumor necrosis factor (Homo sapiens) (P01375 whole entry, looked up): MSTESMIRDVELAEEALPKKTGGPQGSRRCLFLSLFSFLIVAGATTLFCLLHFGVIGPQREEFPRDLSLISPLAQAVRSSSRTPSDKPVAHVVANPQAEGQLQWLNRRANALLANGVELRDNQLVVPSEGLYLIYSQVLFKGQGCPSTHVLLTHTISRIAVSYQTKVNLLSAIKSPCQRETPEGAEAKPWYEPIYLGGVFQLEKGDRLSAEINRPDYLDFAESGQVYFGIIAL

Row | Compound | outcome | AC50
1 | CCOC(=O)C(C)Oc1ccc(Oc2cnc3cc(Cl)ccc3n2)cc1 (stereo unspecified) | inactive | –
2 | C#C[C@]1(O)CC[C@H]2[C@@H]3CCC4=CC(=O)CC[C@@H]4[C@H]3CC[C@@]21CC | – | 14.5 µM (active)
3 | CC(C)(c1ccc(O)cc1)c1ccc(O)cc1 | inactive | –
4 | COC(=O)c1ccccc1S(=O)(=O)NC(=O)Nc1nc(OC(F)F)cc(OC(F)F)n1 | inactive | –
5 | S=C(S)NCCNC(=S)S.[Mn+2].[S-]C([S-])=NCCN=C([S-])[S-].[Zn+2] | inactive | –
6 | CCC(O)=C1C(=O)CC(C(=O)O)CC1=O (stereo unspecified) | inactive | –
7 | CCCCCOC(=O)COc1cc(N2C(=O)C3=C(CCCC3)C2=O)c(F)cc1Cl | inactive | –
8 | CCOC(=O)c1ccc(O)cc1 | inactive | –
9 | CCCCC(CC)COC(=O)c1ccccc1C(=O)O (stereo unspecified) | inactive | –
10 | CCOC(=O)NCCOc1ccc(Oc2ccccc2)cc1 | – | 14.7 µM (active)
11 | CCC(C)OC(=O)N1CCCCC1CCO (stereo unspecified) | inactive | –
12 | CCNc1nc(N)nc(Cl)n1 | inactive | –
13 | COC(=O)c1ccccc1C(=O)O | inactive | –
14 | COC(=O)c1cccc(C)c1S(=O)(=O)NC(=O)Nc1nc(OCC(F)(F)F)nc(N(C)C)n1 | inactive | –
15 | O=C(O)C1(C(=O)Nc2ccc(Cl)cc2Cl)CC1 | inactive | –
16 | Oc1ccc(C(c2ccc(O)cc2)C(Cl)(Cl)Cl)cc1 | – | 20 µM (active)
17 | N[C@@H](Cc1cc(I)c(Oc2ccc(O)c(I)c2)c(I)c1)C(=O)O | inactive | –
18 | COc1c(Cl)ccc(Cl)c1C(=O)O | inactive | –
19 | CC(C)CCCCCCc1ccc(O)cc1 | – | 9.04 µM (active)
20 | N#CSCSc1nc2ccccc2s1 | – | 2.25 µM (active) and 6.78 µM (active)
21 | CCN(Cc1c(F)cccc1Cl)c1c([N+](=O)[O-])cc(C(F)(F)F)cc1[N+](=O)[O-] | – | 11.6 µM (active)
22 | O=C(O)c1ccccc1 | inactive | –
23 | Cc1nn(C)c(Oc2ccccc2)c1C=NOCc1ccc(C(=O)OC(C)(C)C)cc1 | – | 3.48 µM (active)
24 | CC(=O)[C@H]1CC[C@H]2[C@@H]3CCC4=CC(=O)CC[C@]4(C)[C@H]3CC[C@]12C | inactive | –
25 | CCCCC(CC)CN1C(=O)C2C3C=CC(C3)C2C1=O (stereo unspecified) | – | 15.5 µM (active)
26 | O=C(c1ccccc1)C1CCCCC1 | inactive | –
27 | CCCN(CCC)C(=O)SCC | inactive | –
28 | CCCOC(=O)c1ccc(C(=O)OCCC)nc1 | inactive | –
29 | CCCOC(=O)NCCCN(C)C | inactive | –

read-out: Tissue Factor, F3 (gene 2152); experiment: BSK_LPS_TissueFactor: BioMAP Diversity Plus: LPS Assay for Tissue Factor Biomarker Activity (AID 2283084); details: primary human HUVEC with PBMC; actives raise or lower the signal
Outline: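 Read-out: CD142 ELISA, 24 h. System: LPS-driven human endothelial/PBMC co-culture. Analysis: up- or down-signal fitted against DMSO.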

Row | Compound | outcome | AC50
30 | CCOC(=O)C(C)Oc1ccc(Oc2cnc3cc(Cl)ccc3n2)cc1 (stereo unspecified) | inactive | –
31 | C#C[C@]1(O)CC[C@H]2[C@@H]3CCC4=CC(=O)CC[C@@H]4[C@H]3CC[C@@]21CC | inactive | –
32 | CC(C)(c1ccc(O)cc1)c1ccc(O)cc1 | inactive | –
33 | COC(=O)c1ccccc1S(=O)(=O)NC(=O)Nc1nc(OC(F)F)cc(OC(F)F)n1 | inactive | –
34 | S=C(S)NCCNC(=S)S.[Mn+2].[S-]C([S-])=NCCN=C([S-])[S-].[Zn+2] | inactive | –
35 | CCC(O)=C1C(=O)CC(C(=O)O)CC1=O (stereo unspecified) | inactive | –
36 | CCCCCOC(=O)COc1cc(N2C(=O)C3=C(CCCC3)C2=O)c(F)cc1Cl | – | 27.8 µM (active)
37 | CCOC(=O)c1ccc(O)cc1 | inactive | –
38 | CCCCC(CC)COC(=O)c1ccccc1C(=O)O (stereo unspecified) | inactive | –
39 | CCOC(=O)NCCOc1ccc(Oc2ccccc2)cc1 | inactive | –
40 | CCC(C)OC(=O)N1CCCCC1CCO (stereo unspecified) | inactive | –
41 | CCNc1nc(N)nc(Cl)n1 | inactive | –
42 | COC(=O)c1ccccc1C(=O)O | inactive | –
43 | COC(=O)c1cccc(C)c1S(=O)(=O)NC(=O)Nc1nc(OCC(F)(F)F)nc(N(C)C)n1 | inactive | –
44 | O=C(O)C1(C(=O)Nc2ccc(Cl)cc2Cl)CC1 | inactive | –
45 | Oc1ccc(C(c2ccc(O)cc2)C(Cl)(Cl)Cl)cc1 | – | 37 µM (active)
46 | N[C@@H](Cc1cc(I)c(Oc2ccc(O)c(I)c2)c(I)c1)C(=O)O | – | 3.17 µM (active)
47 | COc1c(Cl)ccc(Cl)c1C(=O)O | inactive | –
48 | CC(C)CCCCCCc1ccc(O)cc1 | – | 12.3 µM (active)
49 | N#CSCSc1nc2ccccc2s1 | – | 2.42 µM (active) and 5.42 µM (active)
50 | CCN(Cc1c(F)cccc1Cl)c1c([N+](=O)[O-])cc(C(F)(F)F)cc1[N+](=O)[O-] | inactive | –
51 | O=C(O)c1ccccc1 | inactive | –
52 | Cc1nn(C)c(Oc2ccccc2)c1C=NOCc1ccc(C(=O)OC(C)(C)C)cc1 | inactive | –
53 | C[C@]12C[C@H](O)[C@H]3[C@@H](CCC4=CC(=O)CC[C@@]43C)[C@@H]1CC[C@@H]2C(=O)CO | inactive | –
54 | CC(=O)[C@H]1CC[C@H]2[C@@H]3CCC4=CC(=O)CC[C@]4(C)[C@H]3CC[C@]12C | inactive | –
55 | CCCCC(CC)CN1C(=O)C2C3C=CC(C3)C2C1=O (stereo unspecified) | inactive | –
56 | O=C(c1ccccc1)C1CCCCC1 | inactive | –
57 | CCCN(CCC)C(=O)SCC | inactive | –
58 | CCCOC(=O)c1ccc(C(=O)OCCC)nc1 | inactive | –
59 | CCCOC(=O)NCCCN(C)C | inactive | –

read-out: Tumor necrosis factor (Homo sapiens) (UniProt P01375); experiment: BSK_LPS_TNFa: BioMAP Diversity Plus: LPS Assay for Tumour Necrosis Factor alpha (TNFa) Biomarker Activity (AID 2283085); details: primary human HUVEC with PBMC; actives raise or lower the signal;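 on AC50: TNFa protein level quantified by ELISA in the co-culture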
Outline: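 Read-out is ELISA of TNFa in primary human endothelial cell–PBMC co-cultures at 24 h after compound. Activity in either direction was fitted against DMSO.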

Row | Compound | outcome | AC50
60 | CCOC(=O)C(C)Oc1ccc(Oc2cnc3cc(Cl)ccc3n2)cc1 (stereo unspecified) | inactive | –
61 | C#C[C@]1(O)CC[C@H]2[C@@H]3CCC4=CC(=O)CC[C@@H]4[C@H]3CC[C@@]21CC | inactive | –
62 | CC(C)(c1ccc(O)cc1)c1ccc(O)cc1 | inactive | 2.8 µM (active)
63 | COC(=O)c1ccccc1S(=O)(=O)NC(=O)Nc1nc(OC(F)F)cc(OC(F)F)n1 | – | 12 µM (active)
64 | S=C(S)NCCNC(=S)S.[Mn+2].[S-]C([S-])=NCCN=C([S-])[S-].[Zn+2] | inactive | 2.39 µM (active)
65 | CCC(O)=C1C(=O)CC(C(=O)O)CC1=O (stereo unspecified) | inactive | –
66 | CCCCCOC(=O)COc1cc(N2C(=O)C3=C(CCCC3)C2=O)c(F)cc1Cl | – | 20 µM (active)
67 | CCOC(=O)c1ccc(O)cc1 | inactive | –
68 | CCCCC(CC)COC(=O)c1ccccc1C(=O)O (stereo unspecified) | – | 21.8 µM (active)
69 | CCOC(=O)NCCOc1ccc(Oc2ccccc2)cc1 | inactive | –
70 | CCC(C)OC(=O)N1CCCCC1CCO (stereo unspecified) | inactive | –
71 | CCNc1nc(N)nc(Cl)n1 | – | 14.3 µM (active)
72 | COC(=O)c1ccccc1C(=O)O | inactive | –
73 | COC(=O)c1cccc(C)c1S(=O)(=O)NC(=O)Nc1nc(OCC(F)(F)F)nc(N(C)C)n1 | inactive | –
74 | O=C(O)C1(C(=O)Nc2ccc(Cl)cc2Cl)CC1 | inactive | –
75 | Oc1ccc(C(c2ccc(O)cc2)C(Cl)(Cl)Cl)cc1 | – | 4.66 µM (active)
76 | N[C@@H](Cc1cc(I)c(Oc2ccc(O)c(I)c2)c(I)c1)C(=O)O | inactive | –
77 | COc1c(Cl)ccc(Cl)c1C(=O)O | inactive | –
78 | CC(C)CCCCCCc1ccc(O)cc1 | – | 7.19 µM (active)
79 | N#CSCSc1nc2ccccc2s1 | – | 992 nM (active) and 2.17 µM (active)
80 | CCN(Cc1c(F)cccc1Cl)c1c([N+](=O)[O-])cc(C(F)(F)F)cc1[N+](=O)[O-] | inactive | –
81 | O=C(O)c1ccccc1 | inactive | –
82 | Cc1nn(C)c(Oc2ccccc2)c1C=NOCc1ccc(C(=O)OC(C)(C)C)cc1 | inactive | –
83 | C[C@]12C[C@H](O)[C@H]3[C@@H](CCC4=CC(=O)CC[C@@]43C)[C@@H]1CC[C@@H]2C(=O)CO | inactive | –
84 | CC(=O)[C@H]1CC[C@H]2[C@@H]3CCC4=CC(=O)CC[C@]4(C)[C@H]3CC[C@]12C | inactive | –
85 | CCCCC(CC)CN1C(=O)C2C3C=CC(C3)C2C1=O (stereo unspecified) | – | 0.237 µM (active)
86 | O=C(c1ccccc1)C1CCCCC1 | inactive | –
87 | CCCN(CCC)C(=O)SCC | inactive | –
88 | CCCOC(=O)c1ccc(C(=O)OCCC)nc1 | inactive | –
89 | CCCOC(=O)NCCCN(C)C | inactive | –
